Lassa entry inh: Lassa virus entry inhibition; Lassa virus pseudotype entry inhibition, cell reporter; Potency, µM (doses to about 37.9 µM), for inactives: at the highest dose activity change, negative = inhibition, usual class: inhibitors; hit rate 1.2% among 300,000; AID 540256; calls by dose curve; tested in HEK293 cells; further: nearly all actives have a fitted effect of over 50% in size
Sm TGR inh: inhibitors of Schistosoma mansoni thioredoxin glutathione reductase | purified TGR, DTNB reduction, TNB absorbance 405 nm | AID 485364 | hit rate 3% among 360,000 | Q962Y6 | Potency, µM (top dose mostly 114 µM), for inactives: at the top dose activity change, negative = inhibition, hits mostly inhibitors; active means well fitted inhibition curve with a large enough effect; inconclusive means small, poorly fitted or top-dose-only effect; inactive means no such curve, though single readings can be large or run the other way; further: nearly all actives have a fitted effect of over 60% in size
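First, TGR (20 nM dispensed) and NADPH were mixed with compound. Second, a 15 min room-temperature incubation followed. Third, further NADPH and then DTNB were added to start the reaction. Finally, TNB absorbance was monitored kinetically.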
VACV mCherry inh: vaccinia inhibition (mCherry reporter). Potency, µM (top dose mostly 36.5 µM), without a hit: top-dose activity change, negative = inhibition, actives largely listed as inhibitors. hit rate 0.63% among 310,000. Vaccinia virus mCherry reporter infection, fluorescence; calls by dose curve; tested in A549 cells; further: nearly all actives have a fitted effect of over 35% in size
FMDV inh: antivirals against foot and mouth disease virus | FMDV antiviral cell-based qHTS | Potency, µM (doses to about 57.9 µM), for the others: at the highest dose activity change, negative = inhibition, actives largely listed as inhibitors | hit rate 1.2% among 410,000; calls by dose curve; tested in HEK293T cells; further: read-out not given here; nearly all actives have a fitted effect of over 45% in size
MARV entry inh: blocks Marburg virus binding to or entry into cells; Marburg virus pseudotyped entry inhibition, cell reporter; Potency, µM (top dose mostly 37.8 µM), without a hit: top-dose activity change, negative = inhibition, hits mostly inhibitors; hit rate 1.8% among 300,000; calls by dose curve; tested in HEK293 cells
Vaccinia Venus: inhibitors of vaccinia virus (Venus reporter); Vaccinia virus Venus reporter expression, fluorescence; Potency, µM (doses to about 36.5 µM), without a hit: top-dose activity change, negative = inhibition, hits mostly inhibitors; hit rate 0.46% among 330,000; calls by dose curve; tested in A549 cells; further: nearly all actives have a fitted effect of over 30% in size
Starred values were filed as active, the others as inactive; i = inactive; ? = inconclusive; / = not tested or not shown; ! = not confirmed by another sample; [ ] = dose if it differs, or a comment. Only some compounds are listed: those with a hit (about 5.4% of all), similar ones and a draw of the others. On the % scale 0 is the no-effect control and ±100 the full control effect; potency means the concentration at half of the fitted maximal effect.

SMILES	Lassa entry inh	Sm TGR inh	VACV mCherry inh	FMDV inh	MARV entry inh	Vaccinia Venus
COc1ccc(OCCNc2cc(N3CCCCC3)ccc2[N+](=O)[O-])cc1	?	0%	?	-21%	?	-30%
Cc1nc2nc(-c3ccc(Cl)cc3)cn2nc1C	?	-36%	?	?	-12%	0%
CCOC(=O)c1cnc2c(C)cc(Cl)cc2c1NCCCN1CCOCC1	-19%[46.1 µM]	?	10%	-7%	?	-2%
NC(Cc1ccc(Cl)cc1)c1csc(NC(=O)NCC2CCCCC2)n1 (configuration not stated)	/	/	-4%	-6%	/	10µM*
CCOc1ccc(-c2oc3cc(Cl)ccc3c(=O)c2O)cc1OC	-7%[46.1 µM]	-2%	28µM*	2%	11%[46.1 µM]	-24%
COc1ccc(-c2nnc(N3CCCCC3)c3ccccc23)cc1	-9%	-10%	/	?	13%	?
CCOC(=O)NC(=O)/C(C#N)=N\Nc1ccc(Cl)cc1	10%	4%	/	-2%	6%[46.1 µM]	-20%
Cc1ccc(-n2ncc(C(=O)NCCN3CCc4ccccc4C3)c2C2CCNCC2)cc1C	5%[46.1 µM]	-7%	-16%	-13%	/	-9%
COC(=O)c1nc(NC(=O)C(C)C)n[nH]1	0%	18µM*	i	/	5%	0%
Cc1oc(C(C)(C)C)cc1C(=O)N1CCN(c2ncccc2C(F)(F)F)CC1	-23%	-11%	-9%	-23%	-2%	?
Cc1ccc(-c2csc(NC(=O)C3CSC4(C)CCC(=O)N34)n2)cc1 (configuration not stated)	-3%	56µM*	i	1%	0%	-2%
Cc1ccc2nc(-c3ccc(O)cc3)oc2c1	?	19%	-29%	13µM*	5.6µM*	-6%
O=[N+]([O-])CC(=Nc1ccc(F)cc1)N/N=C\c1oc(O)c2ccccc12	/	11µM*	/	/	/	/
O=[N+]([O-])/C(C(Cl)=C(Cl)Cl)=C(/Sc1ccccc1)N1CCCCC1	-14%	28µM*	?	?	-5%	?
CCOC(=O)c1sc(NC(=O)Nc2ccccc2Cl)cc1C	7.9µM*	0%	?	-1%	?	10µM*
Cn1c(=O)c2sccc2n2c(CCCC(=O)Nc3ccc(Oc4ccccc4)cc3)nnc12	-9%[46.1 µM]	-3%	-5%	?	/	-13%
OCC[C@H]1C[C@H](O)[C@@H](O)[C@@]2(OCc3ccccc32)O1	/	45µM*	-18%	-4%	/	3%
CCCSc1oc(-c2ccco2)nc1S(=O)(=O)c1ccccc1	0%	56µM*	-8%	/	?	-12%
C[C@H]1C(C(=O)N2CCCC2)=Cc2[nH]c(=O)[nH]c2C=C1c1ccccc1	/	/	/	/	18%[14.2 µM]	/
CCOc1ccc(CNC(=O)C2CCCN(c3nc4c(C)cc(C)cc4s3)C2)cc1 (configuration not stated)	/	-4%	-21%	32%	9%[46.1 µM]	-19%
C=CCc1cccc2cc(C(=O)O)c(=O)oc12	0%	-11%	/	-3%	?	/
O=S(=O)(N/N=C/c1ccc(N2CCOCC2)cc1)c1ccccc1	-16%	35µM*	-2%	27%	?	-4%
Cc1cccc(N2CCN(C(=O)CCNS(=O)(=O)c3ccc4c(c3)CCC(=O)N4)CC2)c1C	6.5µM*	5%	/	-7%	?	/
CCN(C(=O)Cn1c(=O)oc2cc(S(=O)(=O)N3CCCCCC3)ccc21)c1cccc(C)c1	11%[46.1 µM]	-1%	-22%	-21%	28%[46.1 µM]	-6%
O=C(Nc1ccc(NC(=O)C2CCCCC2)nc1)c1ccccn1	?	/	-7%	-2%	?	-6%
SMILES	Lassa entry inh	Sm TGR inh	VACV mCherry inh	FMDV inh	MARV entry inh	Vaccinia Venus
Cc1ccccc1-n1c(SCC(=O)N/N=C/C=C/c2ccccc2[N+](=O)[O-])nc2ccccc2c1=O	?	-11%	-20%	20%	7.1µM*	-16%
CCNC(=S)Nc1cc(-c2ccc(Cl)cc2)[nH]n1	-25%	0.89µM*	i	28%	-22%[46.1 µM]	-16%
CNS(=O)(=O)c1ccc2c(c1)NC(=O)C1CCCN21 (configuration not stated)	35%	?	-9%	-12%	?	-15%
COc1ccc(NC(=O)C2Cc3c(-c4ccccc4)ccnc3O2)cc1OC (configuration not stated)	/	/	?	35µM*	/	?
CN1CCc2nc(SCC(=O)Nc3ccc(OC(F)(F)F)cc3)c(C#N)c(-c3cccs3)c2C1	5%	35µM*	-17%	2%	?	1%
CCOc1ccc2c(c1)C(C)=CC(C)(C)N2S(=O)(=O)c1ccc(C)cc1	?	-4%[57.1 µM]	-16%	-10%	2.8µM*	-13%
O=C(/C=C/c1ccccc1)Nc1cccnc1Cl	?	1%	-22%	34%	-13%	-18%
CCOc1ccc(C(C)=O)cc1CN1C(=O)c2ccccc2S1(=O)=O	?	35µM*	-19%	-29%	7%[46.1 µM]	-10%
COC(=O)c1ccccc1NC(=O)Cn1c(CCC(=O)O)ccc1-c1cccs1	1%[46.1 µM]	50µM*	-12%	7%	?	-16%
Cc1ccc(CNC(=O)c2c3c(nc4ccccc24)C(=O)N(C2CCCCC2)C3)cc1	?	4%	i	-19%	/	-11%
CCCCCCCCCCCCCCCC[n+]1cccc(C(=O)N(CC)CC)c1	11µM*	0%	-24%	-24%	7.1µM*	-18%
O=C1[C@H]2[C@@H]3[C@@H](O)[C@H](O)CC(=NOCc4ccccc4)[C@H]3CC[C@H]2C(=O)N1Cc1ccc2c(c1)OCO2	-19%[14.3 µM]	/	/	/	-38%[14.2 µM]	/
Cc1ccc(CNC(=O)c2c(-c3ccccc3Cl)noc2C)o1	-7%[46.1 µM]	?	-11%	-23%	/	-7%
Cc1ccc(NC(=O)c2ccc3oc(=O)c(S(=O)(=O)c4ccccc4)cc3c2)cc1C	18%[46.1 µM]	-1%	-14%	28µM*	0%[46.1 µM]	-14%
COCCn1c(C)cc(O)c(C(c2ccccc2)N2CCN(c3ccccc3F)CC2)c1=O (configuration not stated)	?	7.1µM*	-13%	-18%	/	-9%
O=C(CCC(=O)c1cccs1)NNC(=O)c1cccc(Cl)c1	16%	-11%	-3%	-20%	-1%[46.1 µM]	0%
